Test results as given in PubChem BioAssay (EPA / NIEHS).
The source made the active and inactive calls. The calls were made as follows: active = hit-call score of the fitted dose curve at least 0.9, where 1 is the maximum; inactive = score below 0.9.

Tests used:
Settings in all cases: mRNA level, 48 h; actives raise or lower the signal
[1] = read-out: Pro-epidermal growth factor (Homo sapiens) (UniProt P01133); assay: LTEA_HepaRG_EGF: Life Technologies and Expression Analysis (LTEA) Assay for Epidermal growth factor (EGF) using HepaRG (AID 2283489)
Outline: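 EGF expression changes in human HepaRG cells are scored by bidirectional fitting relative to 0.5% DMSO controls. Chemicals are tested at eight half-log concentrations up to 100 uM for 48 h in serum-free induction medium.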

[2] = read-out: Early growth response protein 1 (EGR1) transcription factor, EGR1 (gene 1958); assay: LTEA_HepaRG_EGR1: Life Technologies and Expression Analysis (LTEA) Assay for Early growth response protein 1 (EGR1) transcription factor using HepaRG (AID 2283490)
Outline: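 EGR1 transcript levels quantified by qRT-PCR (Fluidigm arrays) against three housekeeping genes after 48 h chemical exposure of HepaRG cells. Eight-point half-log series topping at 100 uM, 0.5% DMSO vehicle, analyzed for gain or loss.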

[3] = read-out: Ezrin (EZR), EZR (gene 7430); assay: LTEA_HepaRG_EZR: Life Technologies and Expression Analysis (LTEA) Assay for Ezrin (EZR) using HepaRG (AID 2283491)
Outline: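 Differentiated human HepaRG cells, 48 h after plating, were exposed in serum-free induction medium for 48 hours to eight half-log concentrations up to 100 uM in 0.5% DMSO. EZR mRNA was measured by TaqMan qRT-PCR, normalized to ACTB, GAPDH and POLR2A, and fitted bidirectionally against DMSO.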

[4] = read-out: Cytochrome P450 3A7 (Homo sapiens) (UniProt P24462); assay: LTEA_HepaRG_CYP3A7: Life Technologies and Expression Analysis (LTEA) Assay for CYP3A7 using HepaRG (AID 2283492)
Outline: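 Cells were thawed, plated, cultured 48 h, then treated for a further 48 h with chemicals (eight-point half-log series from 100 uM, 0.5% DMSO). RNA was isolated and CYP3A7 expression quantified by qRT-PCR normalised to ACTB, GAPDH and POLR2A.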

CYP3A5 (gene 1577) = assay: LTEA_HepaRG_CYP3A5: Life Technologies and Expression Analysis (LTEA) Assay for CYP3A5 using HepaRG (AID 2283493)
Outline: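 Human HepaRG hepatic cells receive 48 h chemical treatment at eight concentrations (half-log steps from 100 uM) in 0.5% DMSO. Expression of CYP3A5 is quantified by Fluidigm qRT-PCR and normalized to three reference genes.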

[5] = read-out: Fatty Acid-Binding Protein 1 (FABP1), FABP1 (gene 2168); assay: LTEA_HepaRG_FABP1: Life Technologies and Expression Analysis (LTEA) Assay for Fatty Acid-Binding Protein 1 (FABP1) using HepaRG (AID 2283494)
Outline: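 FABP1 expression by TaqMan qRT-PCR, normalised to three housekeeping genes, in HepaRG cells after 48 h chemical treatment. Eight-point half-log series topping at 100 uM in 0.5% DMSO, duplicates; gain or loss fitted relative to vehicle.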

[6] = read-out: Cytochrome P450 4A22 (Homo sapiens) (UniProt Q5TCH4); assay: LTEA_HepaRG_CYP4A22: Life Technologies and Expression Analysis (LTEA) Assay for Cytochrome P450 4A22 (CYP4A22) using HepaRG (AID 2283495)
Outline: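 Cryopreserved HepaRG cells, plated and cultured 48 h, then switched to serum-free induction medium and treated 48 h (duplicates, up to 100 uM, half-log steps, 0.5% DMSO). Expression change of CYP4A22 was fitted bidirectionally against vehicle.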

[7] = read-out: Cytochrome P450 7A1 (Homo sapiens) (UniProt P22680); assay: LTEA_HepaRG_CYP7A1: Life Technologies and Expression Analysis (LTEA) Assay for Cytochrome P450 7A1 (CYP7A1) using HepaRG (AID 2283496)
Outline: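 HepaRG, 48 h exposure, 8-pt half-log series from 100 uM, 0.5% DMSO vehicle, duplicates. Readout: TaqMan qRT-PCR mRNA vs three housekeeping genes; bidirectional curve fit against DMSO baseline.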

[8] = read-out: Glutathione S-Transferase (GSTA2), GSTA2 (gene 2939); assay: LTEA_HepaRG_GSTA2: Life Technologies and Expression Analysis (LTEA) Assay for Glutathione S-Transferase (GSTA2) using HepaRG (AID 2283497)
Outline: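 GSTA2 transcript levels came from Fluidigm TaqMan qRT-PCR normalized to three housekeeping genes, fitted in both directions against DMSO. HepaRG cultures received chemicals for 48 h in serum-free induction medium (0.5% DMSO), 8 half-log concentrations up to 100 uM, duplicate.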

[9] = read-out: Glutamate-cysteine ligase catalytic (GCLC), GCLC (gene 2729); assay: LTEA_HepaRG_GCLC: Life Technologies and Expression Analysis (LTEA) Assay for Glutamate-cysteine ligase catalytic (GCLC) using HepaRG (AID 2283498)
Outline: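 Expression by TaqMan qRT-PCR, normalized to three housekeeping genes (ACTB, GAPDH, POLR2A), with up- or down-regulation fitted against DMSO. HepaRG cells dosed in duplicate for 48 h with 8 half-log concentrations up to 100 uM, vehicle 0.5% DMSO.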

[10] = read-out: growth arrest and DNA damage 45 (GADD45G), GADD45G (gene 10912); assay: LTEA_HepaRG_GADD45G: Life Technologies and Expression Analysis (LTEA) Assay for growth arrest and DNA damage 45 (GADD45G) using HepaRG (AID 2283499)
Outline: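 Human hepatic HepaRG line treated 48 h with chemicals (eight concentrations, half-log steps from 100 uM); transcript induction or repression of GADD45G scored by qRT-PCR versus DMSO vehicle.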

[11] = read-out: Heat shock 70 kDa protein 1 (HSPA1A), gene 3303; assay: LTEA_HepaRG_HSPA1A: Life Technologies and Expression Analysis (LTEA) Assay for Heat shock 70 kDa protein 1 (HSPA1A) using HepaRG (AID 2283502)
Outline: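 Cells were plated and cultured for 48 h, then switched to serum-free induction medium. Chemicals were added at eight half-log concentrations up to 100 uM for 48 h. RNA was then isolated and HSPA1A measured by qRT-PCR with bidirectional curve fitting against DMSO.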

[12] = read-out: Hypoxia-inducible factor 1-alpha (Homo sapiens) (UniProt Q16665); assay: LTEA_HepaRG_HIF1A: Life Technologies and Expression Analysis (LTEA) Assay for Hypoxia-inducible factor 1 (HIF1A) Trancription factor using HepaRG (AID 2283503)
Outline: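 HIF1A transcript level read by qRT-PCR (ACTB, GAPDH, POLR2A normalization) after 48 h chemical exposure of HepaRG cultures. Eight half-log concentrations, top 100 uM, 0.5% DMSO vehicle, duplicates; bidirectional curve fit against DMSO baseline.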

[13] = read-out: 3-Hydroxy-3-Methylglutaryl-CoA Synthase 2 (HMGCS2), HMGCS2 (gene 3158); assay: LTEA_HepaRG_HMGCS2: Life Technologies and Expression Analysis (LTEA) Assay for 3-Hydroxy-3-Methylglutaryl-CoA Synthase 2 (HMGCS2) using HepaRG (AID 2283504)
Outline: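 Expression of HMGCS2 in human HepaRG liver cells is measured by qRT-PCR 48 h after dosing (highest 100 uM, half-log series, 0.5% DMSO). Values come from bidirectional concentration-response fitting with DMSO as baseline.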

HGF (gene 3082) = assay: LTEA_HepaRG_HGF: Life Technologies and Expression Analysis (LTEA) Assay for Hepatocyte Growth Facto (HGF) using HepaRG (AID 2283505)
Outline: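 Gain or loss of HGF mRNA in human HepaRG liver cells after 48 h chemical exposure; eight concentrations up to 100 uM with 0.5% DMSO vehicle, quantified by TaqMan qRT-PCR.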

[14] = read-out: Insulin Like Growth Factor 1 (IGF1), IGF1 (gene 3479); assay: LTEA_HepaRG_IGF1: Life Technologies and Expression Analysis (LTEA) Assay for Insulin Like Growth Factor 1 (IGF1) using HepaRG (AID 2283506)
Outline: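 Cells are thawed, plated and cultured 48 h, then exposed in duplicate to chemical (highest 100 uM, half-log steps, 0.5% DMSO) for another 48 h. Total RNA is analysed by Fluidigm qRT-PCR for IGF1 expression relative to vehicle.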

[15] = read-out: Intercellular Adhesion Molecule 1 (ICAM1), ICAM1 (gene 3383); assay: LTEA_HepaRG_ICAM1: Life Technologies and Expression Analysis (LTEA) Assay for Intercellular Adhesion Molecule 1 (ICAM1) using HepaRG (AID 2283507)
Outline: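 Gain or loss of transcript in HepaRG hepatic cells is quantified by qRT-PCR after 48 h chemical exposure (up to 100 uM, half-log steps), with DMSO as baseline.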

[16] = read-out: Insulin-like growth factor-binding protein 1 (IGFBP1), IGFBP1 (gene 3484); assay: LTEA_HepaRG_IGFBP1: Life Technologies and Expression Analysis (LTEA) Assay for Insulin-like growth factor-binding protein 1 (IGFBP1) using HepaRG (AID 2283508)
Outline: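 mRNA induction or loss was quantified by qRT-PCR after 48 h chemical exposure of human HepaRG cells, with 0.5% DMSO as vehicle and baseline. Concentration-response over eight points up to 100 uM.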

[17] = read-out: Glutamate-cysteine ligase regulatory (GCLM), GCLM (gene 2730); assay: LTEA_HepaRG_GCLM: Life Technologies and Expression Analysis (LTEA) Assay for Glutamate-cysteine ligase regulatory (GCLM) using HepaRG (AID 2283500)
Outline: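 Endpoint is GCLM transcript level by qRT-PCR, normalized to three housekeeping genes, after 48 h chemical exposure of human HepaRG cells (0.5% DMSO vehicle, top 100 uM, half-log dilutions). Fitting was bidirectional relative to DMSO.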

[18] = read-out: Glutathione S-transferase M3 (GSTM3), GSTM3 (gene 2947); assay: LTEA_HepaRG_GSTM3: Life Technologies and Expression Analysis (LTEA) Assay for Glutathione S-transferase M3 (GSTM3) using HepaRG (AID 2283501)
Outline: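 Changes in GSTM3 expression, an oxidative-stress marker, were scored by bidirectional curve fitting against 0.5% DMSO vehicle. Human HepaRG cultures received chemicals for 48 h in duplicate, highest concentration 100 uM with half-log dilutions.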

Measured: AC50

Hypoxia-inducible factor 1-alpha (Homo sapiens), sequence (Q16665 whole entry, looked up): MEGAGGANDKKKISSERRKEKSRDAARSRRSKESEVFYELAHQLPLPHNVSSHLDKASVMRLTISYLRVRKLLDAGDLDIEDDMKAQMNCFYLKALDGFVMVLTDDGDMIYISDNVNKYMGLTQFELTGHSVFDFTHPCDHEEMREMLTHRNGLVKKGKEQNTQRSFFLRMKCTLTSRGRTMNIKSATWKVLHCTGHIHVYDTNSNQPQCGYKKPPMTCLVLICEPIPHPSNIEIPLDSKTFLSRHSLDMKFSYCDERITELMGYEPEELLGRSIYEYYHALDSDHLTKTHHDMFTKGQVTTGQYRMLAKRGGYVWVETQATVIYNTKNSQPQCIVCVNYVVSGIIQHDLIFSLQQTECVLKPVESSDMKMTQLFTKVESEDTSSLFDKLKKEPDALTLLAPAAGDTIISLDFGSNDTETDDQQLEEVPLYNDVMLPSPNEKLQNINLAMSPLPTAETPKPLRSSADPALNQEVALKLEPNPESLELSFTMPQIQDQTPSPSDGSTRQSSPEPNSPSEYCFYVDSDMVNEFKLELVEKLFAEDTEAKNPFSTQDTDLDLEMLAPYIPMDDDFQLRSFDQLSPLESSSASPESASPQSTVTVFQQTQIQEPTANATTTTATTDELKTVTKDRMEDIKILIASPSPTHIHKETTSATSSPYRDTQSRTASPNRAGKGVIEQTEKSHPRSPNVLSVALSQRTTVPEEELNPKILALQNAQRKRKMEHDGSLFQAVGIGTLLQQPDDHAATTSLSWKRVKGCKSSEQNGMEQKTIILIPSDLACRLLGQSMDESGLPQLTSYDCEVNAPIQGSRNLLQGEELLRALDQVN
Cytochrome P450 3A7 (Homo sapiens), sequence (P24462 whole entry, looked up): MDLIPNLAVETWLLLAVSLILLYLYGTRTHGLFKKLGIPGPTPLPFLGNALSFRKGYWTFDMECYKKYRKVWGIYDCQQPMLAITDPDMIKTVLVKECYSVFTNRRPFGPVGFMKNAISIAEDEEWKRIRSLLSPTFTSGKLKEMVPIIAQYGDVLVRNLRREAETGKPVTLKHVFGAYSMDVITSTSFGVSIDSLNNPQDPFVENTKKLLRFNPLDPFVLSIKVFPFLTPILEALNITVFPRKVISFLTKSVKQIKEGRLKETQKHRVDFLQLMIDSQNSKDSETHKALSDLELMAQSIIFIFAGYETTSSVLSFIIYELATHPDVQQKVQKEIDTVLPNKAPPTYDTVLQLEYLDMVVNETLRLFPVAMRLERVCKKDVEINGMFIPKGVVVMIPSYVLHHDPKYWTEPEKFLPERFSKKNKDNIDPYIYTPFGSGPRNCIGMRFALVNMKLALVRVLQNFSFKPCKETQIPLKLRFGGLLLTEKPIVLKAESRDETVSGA

CCOP(=S)(OCC)Oc1nc(Cl)n(C(C)C)n1
active: [6] 35.9 µM | [7] 2.01 µM | [13] 17.2 µM | [14] 18.9 µM | [16] 1.57 µM
not listed: [17] | [18]
inactive: all other assays above

COP(=O)(OC)O/C(C)=C/C(=O)N(C)C
not listed: [6]
inactive: all other assays above

CC1(C)C(C(=O)OC(C#N)c2cccc(Oc3ccccc3)c2)C1(C)C (stereo not drawn)
not listed: [9] | [18]
inactive: all other assays above

CC(C)NC(=O)N1CC(=O)N(c2cc(Cl)cc(Cl)c2)C1=O
active: [1] 12.8 µM | [5] 13.2 µM | [6] 8.83 µM | [7] 13.1 µM | [8] 25 µM | [10] 50 µM | [13] 13.2 µM | [14] 3.79 µM
not listed: [17]
inactive: all other assays above

CCN(CC)c1nc(C)cc(OP(=S)(OC)OC)n1
active: [4] 8.23 µM | [5] 50 µM
not listed: [6]
inactive: all other assays above

CCOC(=O)C(C)OC(=O)c1cc(Oc2ccc(C(F)(F)F)cc2Cl)ccc1[N+](=O)[O-] (stereo not drawn)
active: [2] 18.7 µM | [4] 5.9 µM | CYP3A5 (gene 1577) 27.5 µM | [5] 14.5 µM | [6] 0.414 µM | [7] 50 µM | [8] 84.3 µM | [10] 3.82 µM | [13] 1.38 µM | [14] 21 µM
inactive: [1] | [3] | [9] | [17] | [18] | [11] | [12] | HGF (gene 3082) | [15] | [16]
